# Reference: article PMC7862700, “An all-to-all approach to the identification of sequence-specific readers for epigenetic DNA modifications on cytosine”
# How the values were obtained:
# Assay in all cases: DAPPL (digital affinity profiling via proximity ligation, sequencing); 10 mM Tris-HCl pH 7.5, 50 mM NaCl, 1 mM DTT, 4% glycerol, room temperature, 30 min; GST-TFs on glutathione beads, 16-mer random dsDNA library, 0.1% formaldehyde crosslink after washing; high values mean tight binding
# FLI1 = target: T1, FLI1 (Homo sapiens, UniProt Q01543 1-452); conditions: protein: recombinant; tags: N-terminal GST; dsDNA, one strand shown
# T1 sequence: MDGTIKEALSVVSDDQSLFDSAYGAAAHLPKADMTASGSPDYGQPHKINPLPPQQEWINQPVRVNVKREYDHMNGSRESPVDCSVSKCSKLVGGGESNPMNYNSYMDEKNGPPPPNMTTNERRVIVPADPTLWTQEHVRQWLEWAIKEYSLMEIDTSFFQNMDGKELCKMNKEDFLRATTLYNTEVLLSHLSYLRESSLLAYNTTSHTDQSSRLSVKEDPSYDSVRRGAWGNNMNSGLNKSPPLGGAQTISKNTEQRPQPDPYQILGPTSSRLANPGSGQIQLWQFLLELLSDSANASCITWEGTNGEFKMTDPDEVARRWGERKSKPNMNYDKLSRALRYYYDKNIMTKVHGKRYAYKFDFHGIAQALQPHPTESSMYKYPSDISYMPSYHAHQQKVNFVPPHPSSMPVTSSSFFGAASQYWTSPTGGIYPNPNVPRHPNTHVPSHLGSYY
# Procedure, shortened: (§1)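 Pools were built from human transcription factors expressed in yeast as GST fusions, captured on glutathione beads and DNA-barcoded, along with a tag-only sample. Incubation with 200 nmole of a 16-mer random double-stranded DNA library lasted 30 min at room temperature in Tris/NaCl/DTT/glycerol buffer, and was followed by washing, 0.1% formaldehyde crosslinking, proximity ligation, PCR amplification and Illumina NextSeq500 sequencing. Binding signal is the quotient of each hexamer's read frequency for a factor and its frequency for the tag-only sample.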
# ELK1 = target: T2, ELK1 (Homo sapiens, UniProt P19419 1-428); conditions: protein: recombinant; tags: N-terminal GST; dsDNA, one strand shown
# T2 sequence: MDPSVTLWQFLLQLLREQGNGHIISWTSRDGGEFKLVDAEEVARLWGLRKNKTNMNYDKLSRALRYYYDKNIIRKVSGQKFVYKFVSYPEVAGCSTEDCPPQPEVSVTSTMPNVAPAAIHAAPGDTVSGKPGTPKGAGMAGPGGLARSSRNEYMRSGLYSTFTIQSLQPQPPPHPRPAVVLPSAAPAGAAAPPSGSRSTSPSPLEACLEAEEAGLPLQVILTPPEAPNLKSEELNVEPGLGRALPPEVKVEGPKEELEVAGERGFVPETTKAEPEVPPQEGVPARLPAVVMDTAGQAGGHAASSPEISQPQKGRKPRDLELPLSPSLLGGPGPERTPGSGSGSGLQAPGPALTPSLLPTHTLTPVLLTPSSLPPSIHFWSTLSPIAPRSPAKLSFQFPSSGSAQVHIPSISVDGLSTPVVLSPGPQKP
# Procedure, shortened: as §1
# GABPA = target: T3, GABPA (Homo sapiens, UniProt Q06546 1-454); conditions: protein: recombinant; tags: N-terminal GST; dsDNA, one strand shown
# T3 sequence: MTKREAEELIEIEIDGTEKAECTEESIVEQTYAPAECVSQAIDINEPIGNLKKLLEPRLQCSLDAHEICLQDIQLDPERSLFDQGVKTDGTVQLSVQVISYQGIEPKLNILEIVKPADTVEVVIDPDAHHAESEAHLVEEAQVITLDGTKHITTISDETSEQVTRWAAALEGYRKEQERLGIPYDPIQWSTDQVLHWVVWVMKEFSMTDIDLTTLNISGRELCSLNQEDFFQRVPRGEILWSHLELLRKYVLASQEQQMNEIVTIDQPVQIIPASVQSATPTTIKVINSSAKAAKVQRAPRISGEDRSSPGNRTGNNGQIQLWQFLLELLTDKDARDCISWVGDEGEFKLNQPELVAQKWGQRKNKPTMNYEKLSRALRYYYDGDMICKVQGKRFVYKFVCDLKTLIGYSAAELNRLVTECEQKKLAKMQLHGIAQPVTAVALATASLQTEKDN
# Procedure, shortened: as §1
# ERG = target: T4, ERG (Homo sapiens, UniProt P11308 1-479); conditions: protein: recombinant; tags: N-terminal GST; dsDNA, one strand shown
# T4 sequence: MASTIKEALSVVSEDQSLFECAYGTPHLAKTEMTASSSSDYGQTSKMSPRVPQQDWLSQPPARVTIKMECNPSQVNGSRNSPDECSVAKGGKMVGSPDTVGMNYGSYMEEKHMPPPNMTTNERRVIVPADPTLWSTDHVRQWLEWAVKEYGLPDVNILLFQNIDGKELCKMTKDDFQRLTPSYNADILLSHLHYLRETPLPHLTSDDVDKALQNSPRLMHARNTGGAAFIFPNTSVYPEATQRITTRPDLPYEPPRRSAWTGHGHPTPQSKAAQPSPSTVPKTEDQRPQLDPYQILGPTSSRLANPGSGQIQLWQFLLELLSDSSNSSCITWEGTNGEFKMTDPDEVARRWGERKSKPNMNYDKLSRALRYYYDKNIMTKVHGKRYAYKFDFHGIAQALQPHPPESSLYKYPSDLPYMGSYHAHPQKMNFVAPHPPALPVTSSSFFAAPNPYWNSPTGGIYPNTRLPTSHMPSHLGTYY
# Procedure, shortened: as §1
# ELF1 = ELF1 (Homo sapiens, UniProt P32519 1-619); conditions: protein: recombinant; tags: N-terminal GST; dsDNA, one strand shown
# Procedure, shortened: as §1
# EHF = target: T5, EHF (Homo sapiens, UniProt Q9NZC4 1-300); conditions: protein: recombinant; tags: N-terminal GST; dsDNA, one strand shown
# T5 sequence: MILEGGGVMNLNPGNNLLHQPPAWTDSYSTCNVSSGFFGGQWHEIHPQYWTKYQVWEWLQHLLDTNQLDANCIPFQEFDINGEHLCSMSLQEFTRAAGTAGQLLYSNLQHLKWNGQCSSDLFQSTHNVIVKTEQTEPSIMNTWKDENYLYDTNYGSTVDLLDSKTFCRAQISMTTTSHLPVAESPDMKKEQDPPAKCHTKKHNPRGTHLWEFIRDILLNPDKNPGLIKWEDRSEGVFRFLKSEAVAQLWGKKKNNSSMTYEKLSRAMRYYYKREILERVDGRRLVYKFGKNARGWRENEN
# Procedure, shortened: as §1
# SPI1 = SPI1 (Homo sapiens, UniProt P17947 1-270); conditions: protein: recombinant; tags: N-terminal GST; dsDNA, one strand shown
# Procedure, shortened: as §1
# SPIB = SPIB (Homo sapiens, UniProt Q01892 1-262); conditions: protein: recombinant; tags: N-terminal GST; dsDNA, one strand shown
# Procedure, shortened: as §1
# ELK3 = target: T6, ELK3 (Homo sapiens, UniProt P41970 1-407); conditions: protein: recombinant; tags: N-terminal GST; dsDNA, one strand shown
# T6 sequence: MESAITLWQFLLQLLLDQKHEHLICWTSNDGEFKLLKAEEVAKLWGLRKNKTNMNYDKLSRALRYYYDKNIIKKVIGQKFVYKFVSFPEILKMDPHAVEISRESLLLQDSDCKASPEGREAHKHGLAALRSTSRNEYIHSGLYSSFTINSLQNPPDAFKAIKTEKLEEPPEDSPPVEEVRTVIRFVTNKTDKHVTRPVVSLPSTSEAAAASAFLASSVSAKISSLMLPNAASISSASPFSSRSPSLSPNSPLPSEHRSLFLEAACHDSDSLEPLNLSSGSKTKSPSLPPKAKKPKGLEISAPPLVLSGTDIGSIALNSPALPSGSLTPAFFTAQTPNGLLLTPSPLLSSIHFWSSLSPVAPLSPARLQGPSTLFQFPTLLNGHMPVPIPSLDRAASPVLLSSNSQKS
# Procedure, shortened: as §1
# FEV = target: T7, FEV (Homo sapiens, UniProt Q99581 1-238); conditions: protein: recombinant; tags: N-terminal GST; dsDNA, one strand shown
# T7 sequence: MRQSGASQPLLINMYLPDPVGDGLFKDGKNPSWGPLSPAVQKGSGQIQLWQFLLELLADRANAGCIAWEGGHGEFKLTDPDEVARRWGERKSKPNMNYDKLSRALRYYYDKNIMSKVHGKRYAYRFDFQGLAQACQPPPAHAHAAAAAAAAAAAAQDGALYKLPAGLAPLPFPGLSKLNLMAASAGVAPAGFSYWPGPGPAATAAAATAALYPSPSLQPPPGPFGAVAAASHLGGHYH
# Procedure, shortened: as §1
# ETV5 = ETV5 (Homo sapiens, UniProt P41161 1-510); conditions: protein: recombinant; tags: N-terminal GST; dsDNA, one strand shown
# Procedure, shortened: as §1
# HSF1 = HSF1 (Homo sapiens, UniProt Q00613 1-529); conditions: protein: recombinant; tags: N-terminal GST; chain copies: 3; dsDNA, one strand shown
# Procedure, shortened: as §1
# SPIC = target: T8, SPIC (Homo sapiens, UniProt Q8N5J4 1-248); conditions: protein: recombinant; tags: N-terminal GST; dsDNA, one strand shown
# T8 sequence: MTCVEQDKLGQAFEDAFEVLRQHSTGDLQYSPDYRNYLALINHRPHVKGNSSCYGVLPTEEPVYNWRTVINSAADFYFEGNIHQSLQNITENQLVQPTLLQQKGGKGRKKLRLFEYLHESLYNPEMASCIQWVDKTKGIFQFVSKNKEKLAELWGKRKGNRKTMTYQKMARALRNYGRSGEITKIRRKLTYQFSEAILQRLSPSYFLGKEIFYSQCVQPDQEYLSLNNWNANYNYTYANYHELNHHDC
# Procedure, shortened: as §1
# ELF4 = ELF4 (Homo sapiens, UniProt Q99607 1-663); conditions: protein: recombinant; tags: N-terminal GST; dsDNA, one strand shown
# Procedure, shortened: as §1
# ELK4 = target: T9, ELK4 (Homo sapiens, UniProt P28324-2 1-405); conditions: protein: recombinant; tags: N-terminal GST; dsDNA, one strand shown
# T9 sequence: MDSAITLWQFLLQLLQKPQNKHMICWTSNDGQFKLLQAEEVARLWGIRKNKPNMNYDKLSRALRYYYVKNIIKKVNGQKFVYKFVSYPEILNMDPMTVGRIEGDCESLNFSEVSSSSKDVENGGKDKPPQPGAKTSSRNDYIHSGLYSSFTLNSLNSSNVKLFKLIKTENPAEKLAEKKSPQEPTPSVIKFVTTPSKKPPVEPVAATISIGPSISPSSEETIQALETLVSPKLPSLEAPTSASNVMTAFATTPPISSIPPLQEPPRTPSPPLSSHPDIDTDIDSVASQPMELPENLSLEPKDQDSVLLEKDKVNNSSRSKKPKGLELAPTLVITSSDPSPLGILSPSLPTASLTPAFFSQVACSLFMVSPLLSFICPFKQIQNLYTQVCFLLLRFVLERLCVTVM
# Procedure, shortened: as §1
# ETV2 = target: T10, ETV2 (Homo sapiens, UniProt O00321 1-342); conditions: protein: recombinant; tags: N-terminal GST; dsDNA, one strand shown
# T10 sequence: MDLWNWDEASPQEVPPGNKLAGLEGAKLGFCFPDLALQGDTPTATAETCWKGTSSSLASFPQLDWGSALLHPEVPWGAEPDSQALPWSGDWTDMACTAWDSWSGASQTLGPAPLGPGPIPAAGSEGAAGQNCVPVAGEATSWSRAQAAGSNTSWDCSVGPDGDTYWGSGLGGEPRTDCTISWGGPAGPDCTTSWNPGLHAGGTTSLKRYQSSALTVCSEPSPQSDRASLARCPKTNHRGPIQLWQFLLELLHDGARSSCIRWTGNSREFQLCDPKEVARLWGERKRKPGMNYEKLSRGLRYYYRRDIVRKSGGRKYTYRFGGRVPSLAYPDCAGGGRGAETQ
# Procedure, shortened: as §1
# ELF3 = target: T11, ELF3 (Homo sapiens, UniProt P78545 1-371); conditions: protein: recombinant; tags: N-terminal GST; dsDNA, one strand shown
# T11 sequence: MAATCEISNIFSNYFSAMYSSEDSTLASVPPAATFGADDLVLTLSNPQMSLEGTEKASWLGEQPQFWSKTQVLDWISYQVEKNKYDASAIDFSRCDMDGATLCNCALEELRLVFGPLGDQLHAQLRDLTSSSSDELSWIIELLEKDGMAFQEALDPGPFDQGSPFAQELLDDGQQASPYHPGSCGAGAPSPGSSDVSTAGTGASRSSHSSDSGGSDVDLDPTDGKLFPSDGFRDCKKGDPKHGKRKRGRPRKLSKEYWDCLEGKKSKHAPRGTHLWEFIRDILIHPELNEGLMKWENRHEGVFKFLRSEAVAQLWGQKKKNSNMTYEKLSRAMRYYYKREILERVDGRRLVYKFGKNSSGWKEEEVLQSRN
# Procedure, shortened: as §1
# CRX = CRX (Homo sapiens, UniProt O43186 1-299); conditions: protein: recombinant; tags: N-terminal GST; dsDNA, one strand shown
# Procedure, shortened: as §1
# ETV1 = ETV1 (Homo sapiens, UniProt P50549 1-477); conditions: protein: recombinant; tags: N-terminal GST; dsDNA, one strand shown
# Procedure, shortened: as §1
# ETV5, sequence (P41161 whole entry): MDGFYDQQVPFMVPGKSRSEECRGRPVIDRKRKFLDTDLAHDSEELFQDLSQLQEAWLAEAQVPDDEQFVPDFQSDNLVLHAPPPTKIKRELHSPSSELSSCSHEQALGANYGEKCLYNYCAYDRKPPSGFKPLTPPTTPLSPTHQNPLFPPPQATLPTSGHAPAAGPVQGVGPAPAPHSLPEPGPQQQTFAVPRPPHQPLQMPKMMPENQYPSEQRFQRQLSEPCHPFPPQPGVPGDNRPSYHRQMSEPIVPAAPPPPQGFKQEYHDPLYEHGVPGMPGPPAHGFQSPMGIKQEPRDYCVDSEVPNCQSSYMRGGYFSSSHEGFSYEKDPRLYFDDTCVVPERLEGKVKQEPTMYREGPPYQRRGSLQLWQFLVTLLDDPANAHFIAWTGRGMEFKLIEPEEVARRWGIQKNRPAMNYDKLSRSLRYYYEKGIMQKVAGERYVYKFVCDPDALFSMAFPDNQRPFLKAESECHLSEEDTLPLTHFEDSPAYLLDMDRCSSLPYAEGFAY
# HSF1, sequence (Q00613 whole entry): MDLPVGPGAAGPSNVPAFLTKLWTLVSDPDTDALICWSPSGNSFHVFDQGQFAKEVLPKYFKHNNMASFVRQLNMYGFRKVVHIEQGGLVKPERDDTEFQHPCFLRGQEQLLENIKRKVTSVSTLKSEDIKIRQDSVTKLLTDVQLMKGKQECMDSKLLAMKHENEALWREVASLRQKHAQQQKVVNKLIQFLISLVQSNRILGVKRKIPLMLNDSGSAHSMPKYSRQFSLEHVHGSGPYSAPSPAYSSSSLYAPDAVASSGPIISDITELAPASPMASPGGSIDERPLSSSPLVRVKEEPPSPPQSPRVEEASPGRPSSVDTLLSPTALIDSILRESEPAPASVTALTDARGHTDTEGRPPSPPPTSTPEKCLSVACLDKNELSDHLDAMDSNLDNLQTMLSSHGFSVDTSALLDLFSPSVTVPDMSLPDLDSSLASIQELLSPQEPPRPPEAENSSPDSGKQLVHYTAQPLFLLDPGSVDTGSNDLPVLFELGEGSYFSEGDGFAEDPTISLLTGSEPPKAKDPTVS
# ELF4, sequence (Q99607 whole entry): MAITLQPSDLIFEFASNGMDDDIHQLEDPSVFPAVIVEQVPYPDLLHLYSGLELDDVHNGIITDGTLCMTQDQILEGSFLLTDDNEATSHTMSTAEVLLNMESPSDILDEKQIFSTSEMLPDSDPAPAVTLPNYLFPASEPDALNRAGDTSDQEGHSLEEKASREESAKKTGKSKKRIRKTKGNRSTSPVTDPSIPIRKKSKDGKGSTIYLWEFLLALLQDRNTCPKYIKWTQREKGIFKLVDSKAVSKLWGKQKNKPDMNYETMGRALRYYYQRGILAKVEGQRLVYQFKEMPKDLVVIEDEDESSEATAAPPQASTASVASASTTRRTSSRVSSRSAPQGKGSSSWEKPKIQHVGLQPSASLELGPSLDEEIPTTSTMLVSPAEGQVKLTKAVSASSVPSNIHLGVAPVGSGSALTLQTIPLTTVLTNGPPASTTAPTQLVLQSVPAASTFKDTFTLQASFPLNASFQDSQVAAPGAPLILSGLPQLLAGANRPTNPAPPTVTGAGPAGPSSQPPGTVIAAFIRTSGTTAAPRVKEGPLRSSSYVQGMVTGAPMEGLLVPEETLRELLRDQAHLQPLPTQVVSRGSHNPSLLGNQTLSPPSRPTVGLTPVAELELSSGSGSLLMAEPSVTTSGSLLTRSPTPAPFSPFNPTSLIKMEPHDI
# ETV1, sequence (P50549 whole entry): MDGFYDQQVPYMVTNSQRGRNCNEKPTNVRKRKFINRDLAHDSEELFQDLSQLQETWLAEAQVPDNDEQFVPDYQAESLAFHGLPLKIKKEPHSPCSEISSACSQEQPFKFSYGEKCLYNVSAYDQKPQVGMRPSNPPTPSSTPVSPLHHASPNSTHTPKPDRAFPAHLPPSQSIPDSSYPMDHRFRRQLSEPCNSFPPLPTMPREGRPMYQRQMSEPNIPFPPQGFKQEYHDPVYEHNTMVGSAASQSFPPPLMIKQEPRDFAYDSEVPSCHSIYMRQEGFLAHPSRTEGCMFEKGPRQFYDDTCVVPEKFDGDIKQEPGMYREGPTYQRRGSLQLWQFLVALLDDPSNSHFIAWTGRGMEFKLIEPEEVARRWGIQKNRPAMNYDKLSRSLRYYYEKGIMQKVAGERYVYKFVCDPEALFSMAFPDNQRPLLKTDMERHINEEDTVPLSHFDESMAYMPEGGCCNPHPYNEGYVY
# CRX, sequence (O43186 whole entry): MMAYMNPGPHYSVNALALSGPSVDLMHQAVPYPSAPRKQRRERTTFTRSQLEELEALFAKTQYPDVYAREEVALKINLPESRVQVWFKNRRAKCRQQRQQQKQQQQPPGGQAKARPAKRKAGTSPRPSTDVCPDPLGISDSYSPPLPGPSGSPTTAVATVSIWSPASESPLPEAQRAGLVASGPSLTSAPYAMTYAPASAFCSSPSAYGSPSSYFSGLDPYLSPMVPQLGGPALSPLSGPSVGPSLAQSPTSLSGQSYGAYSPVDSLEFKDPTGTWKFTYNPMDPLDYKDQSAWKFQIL
# ELF1, sequence (P32519 whole entry): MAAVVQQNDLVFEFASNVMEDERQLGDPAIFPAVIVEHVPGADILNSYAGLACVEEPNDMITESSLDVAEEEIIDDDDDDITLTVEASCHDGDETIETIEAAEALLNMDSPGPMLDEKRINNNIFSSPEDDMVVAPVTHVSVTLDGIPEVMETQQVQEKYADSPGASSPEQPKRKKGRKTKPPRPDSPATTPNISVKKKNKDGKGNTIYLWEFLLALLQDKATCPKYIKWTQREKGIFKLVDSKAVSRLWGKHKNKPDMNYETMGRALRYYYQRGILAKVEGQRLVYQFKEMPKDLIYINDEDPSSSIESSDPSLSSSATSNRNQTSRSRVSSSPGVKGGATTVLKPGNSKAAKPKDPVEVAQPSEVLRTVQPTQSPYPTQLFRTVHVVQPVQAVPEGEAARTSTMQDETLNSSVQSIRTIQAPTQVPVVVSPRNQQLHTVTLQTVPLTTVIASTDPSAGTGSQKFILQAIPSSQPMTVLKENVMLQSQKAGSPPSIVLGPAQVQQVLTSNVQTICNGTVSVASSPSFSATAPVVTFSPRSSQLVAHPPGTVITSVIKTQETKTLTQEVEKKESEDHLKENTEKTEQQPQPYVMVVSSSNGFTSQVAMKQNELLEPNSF
# SPIB, sequence (Q01892 whole entry): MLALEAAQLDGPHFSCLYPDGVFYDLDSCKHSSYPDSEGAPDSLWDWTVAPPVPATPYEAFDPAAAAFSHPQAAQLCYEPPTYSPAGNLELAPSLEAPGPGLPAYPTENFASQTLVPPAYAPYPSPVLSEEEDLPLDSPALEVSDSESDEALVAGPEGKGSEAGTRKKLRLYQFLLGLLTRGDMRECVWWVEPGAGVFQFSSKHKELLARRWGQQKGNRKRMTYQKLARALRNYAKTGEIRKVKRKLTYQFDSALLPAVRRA
sequence,measurement,setting,value
TTGTAA,binding signal,FLI1,"1.32 fold enrichment (6-mer frequency, TF over GST control)"
same,binding signal,ELK1,"1.3 fold enrichment (6-mer frequency, TF over GST control)"
same,binding signal,GABPA,"1.24 fold enrichment (6-mer frequency, TF over GST control)"
same,binding signal,ERG,"1.27 fold enrichment (6-mer frequency, TF over GST control)"
same,binding signal,ELF1,"1.34 fold enrichment (6-mer frequency, TF over GST control)"
same,binding signal,EHF,"1.34 fold enrichment (6-mer frequency, TF over GST control)"
same,binding signal,SPI1,"1.3 fold enrichment (6-mer frequency, TF over GST control)"
same,binding signal,SPIB,"1.22 fold enrichment (6-mer frequency, TF over GST control)"
same,binding signal,ELK3,"1.08 fold enrichment (6-mer frequency, TF over GST control)"
same,binding signal,FEV,"1.2 fold enrichment (6-mer frequency, TF over GST control)"
same,binding signal,ETV5,"1.35 fold enrichment (6-mer frequency, TF over GST control)"
same,binding signal,HSF1,"1.4 fold enrichment (6-mer frequency, TF over GST control)"
same,binding signal,SPIC,"1.31 fold enrichment (6-mer frequency, TF over GST control)"
same,binding signal,ELF4,"1.24 fold enrichment (6-mer frequency, TF over GST control)"
same,binding signal,ELK4,"1.36 fold enrichment (6-mer frequency, TF over GST control)"
same,binding signal,ETV2,"1.36 fold enrichment (6-mer frequency, TF over GST control)"
same,binding signal,ELF3,"1.44 fold enrichment (6-mer frequency, TF over GST control)"
same,binding signal,CRX,"1.62 fold enrichment (6-mer frequency, TF over GST control)"
same,binding signal,ETV1,"1.31 fold enrichment (6-mer frequency, TF over GST control)"
